# In PubChem BioAssay AID1347419 (Sanford-Burnham Center for Chemical Genomics, 2020):
# Among all 99,000 compounds or so, about 820 (0.83%) were called active. Only a selection was taken, and actives are over-represented in it overall. Values without a mark were called inactive.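 The calls were made as follows: active = Z-score of -3 or lower, scaled per plate to the spread of control and sample wells; inactive = z-score above -3.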
# Target: Protein-tyrosine kinase 2-beta (Homo sapiens) (UniProt Q14289)
# Sequence (Q14289 whole entry, looked up): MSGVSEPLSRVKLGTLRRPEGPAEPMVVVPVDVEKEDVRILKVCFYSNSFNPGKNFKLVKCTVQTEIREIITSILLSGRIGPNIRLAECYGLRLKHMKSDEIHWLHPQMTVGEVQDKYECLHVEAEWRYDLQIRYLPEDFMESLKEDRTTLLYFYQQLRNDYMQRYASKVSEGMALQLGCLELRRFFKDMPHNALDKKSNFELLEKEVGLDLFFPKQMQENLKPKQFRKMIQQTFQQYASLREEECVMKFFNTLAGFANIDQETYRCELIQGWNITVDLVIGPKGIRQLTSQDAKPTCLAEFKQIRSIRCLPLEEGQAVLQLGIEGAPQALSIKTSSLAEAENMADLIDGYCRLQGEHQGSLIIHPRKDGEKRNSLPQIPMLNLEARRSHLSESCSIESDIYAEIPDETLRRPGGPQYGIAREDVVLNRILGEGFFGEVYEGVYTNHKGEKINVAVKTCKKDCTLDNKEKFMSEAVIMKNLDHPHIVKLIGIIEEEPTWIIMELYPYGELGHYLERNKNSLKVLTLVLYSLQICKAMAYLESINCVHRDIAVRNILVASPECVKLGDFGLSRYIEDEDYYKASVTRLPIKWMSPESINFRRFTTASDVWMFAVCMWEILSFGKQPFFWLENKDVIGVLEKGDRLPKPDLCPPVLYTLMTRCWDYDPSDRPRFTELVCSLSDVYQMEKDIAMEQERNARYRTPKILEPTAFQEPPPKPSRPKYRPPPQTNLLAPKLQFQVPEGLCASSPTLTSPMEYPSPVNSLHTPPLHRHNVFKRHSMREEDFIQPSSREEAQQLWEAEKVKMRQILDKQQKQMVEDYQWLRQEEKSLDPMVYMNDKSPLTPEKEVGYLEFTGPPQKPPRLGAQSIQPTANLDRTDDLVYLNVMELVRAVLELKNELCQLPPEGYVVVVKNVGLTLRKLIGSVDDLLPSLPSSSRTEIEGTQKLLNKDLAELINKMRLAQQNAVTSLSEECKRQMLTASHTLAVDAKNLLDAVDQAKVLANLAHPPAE
# Assay: antagonists of Pyk2 self-association, primary screen, Q293 cells, FERM NanoBiT luminescence, HTS (AID 1347419);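 also: the deposit names both 25 µM and 10 µM; negative z-score means lost luminescence so less FERM oligomerization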
# Design: dose or concentration left out as unconfirmed
# Settings: active compounds read low
row,SMILES,z-score
1,Cc1cc2c(c(=O)n1Cc1ccco1)C(c1ccccc1)C(C#N)=C(N)O2 (configuration not stated),1.13
2,COC(=O)[C@H]1Cc2cnoc2C[C@]1(C)C(=O)O,1.39
3,O=C(Nc1ccc2c(c1)OCCO2)c1ccc(Cl)c(S(=O)(=O)N2CCCCC2)c1,-3.16 (active)
4,CCN1CCCC1CNc1ncnc2c1[nH]c1ccc(F)cc12 (configuration not stated),1.26
5,Cc1nc(SCC(=O)c2ccccc2)c([N+](=O)[O-])[nH]1,-0.67
6,CCCC(=O)N1c2ccccc2NC2=C(C(=O)CCC2)C1c1ccc(F)cc1 (configuration not stated),-0.82
7,CCOc1cccc(-c2nn3c(-c4ccccn4)nnc3s2)c1,-1.53
8,CC(C)(C)NC(=O)c1cccc(NC(=O)Cc2ccc(Br)cc2)c1,-0.17
9,O=C(COC(=O)c1ccccc1SCC(=O)NC1CCCCC1)NC1CCCCC1,1.77
10,CCOc1cc(-c2cc(-c3ccc(OC)cc3)nc(N)c2C#N)ccc1O,-3.73 (active)
11,CC1=C(C(=O)Nc2cc(C)ccn2)C(c2cnn(C)c2)C2=C(CC(c3ccccc3)CC2=O)N1 (configuration not stated),1.36
12,CCOc1ccc(C(=O)Nc2cccc(SC)c2)cc1,0.21
13,CC(C)(C)C1C/C(=C/c2ccco2)C(=O)/C(=C/c2ccco2)C1 (configuration not stated),0.6
14,O=C(CNCc1ccc(F)cc1)Nc1ccccc1-c1ccccc1,-0.24
15,Brc1ccc(-c2nnc(-c3ccccc3)o2)o1,-0.77
16,COc1ccc(-c2nn(-c3ccccc3)cc2C(=O)Nc2nccs2)cc1OC,-3.32 (active)
17,Cc1ccc(C(C)NC(=O)Cn2nc(C)c([N+](=O)[O-])c2C)cc1 (configuration not stated),0.63
18,Cc1nc(-c2ccc(NC(=O)c3cccs3)cc2)cs1,-0.41
19,C=CCn1c(SCC(=O)NCc2ccccc2)nnc1-c1cc(Br)ccc1O,-0.9
20,CN1/C(=c2/s/c(=C3/C(=O)N(c4ccccc4)NC3=Nc3ccccc3)n(C)c2=O)C(C)(C)c2ccccc21,-3.22 (active)
21,COc1ccc(C(c2nnnn2Cc2cccs2)N2CCN(c3ccccc3)CC2)cc1OC (configuration not stated),-3.47 (active)
22,CC(C)CC(=O)NC(=S)Nc1cc(C(=O)O)ccc1Cl,0.14
23,Nc1ccc(-c2nnc(-c3ccc(-c4ccccc4)cc3)o2)cc1,-3.38 (active)
24,Cc1ccccc1OCC(=O)Nc1ccc(N2CCN(C(=O)C(C)C)CC2)c(Cl)c1,-3.97 (active)
25,O=C(CSC(=S)N1CCOCC1)c1ccccc1,0.14

row,SMILES,z-score
1,Cc1ccc(O)c(CCc2ccccc2)n1,0.72
2,Fc1ccc2[nH]c3c(N4CCSCC4)ncnc3c2c1,-3.08 (active)
3,Cc1cccc(-n2c(C)cc(/C=N\NC(=O)c3cccs3)c2C)c1,-0.91
4,COc1ccc(/C=C/C(=O)Nc2ccc3c(c2)OCCO3)cc1OC,-0.25
5,Cc1cc(OCCN2CCCC2)cc(C(C)C)c1,1.27
6,O=C(Cc1c[nH]c2ccccc12)N/N=C/c1cccc(F)c1,-0.81
7,CCNC(=S)N1CCN(c2ncccn2)CC1,0.25
8,CC(NC(=O)C(=O)NN=C1CCC(C(C)(C)C)CC1)c1ccccc1 (configuration not stated),-0.32
9,COC(=O)c1ccc(C(=O)Nc2cc(Cl)ccc2Cl)cc1NC(=O)c1ccccc1C,0.09
10,C=CCn1c(CSc2nc3ccccc3s2)nnc1SCC(=O)NCc1ccco1,0.84
11,O=C(NC(=S)Nc1ccc(NC(=O)c2cccs2)cc1)c1ccc([N+](=O)[O-])cc1,0.61
12,COc1ccc(-c2cc(C(F)(F)F)nc(SCC(=O)Nc3ccc4c(c3)OCO4)n2)cc1OC,-0.25
13,Cc1c(/C=N/N2C(=O)C3C4C=CC(C4)C3C2=O)c2ccccc2n1C (configuration not stated),0.37
14,CN(C)CCCNC(=S)NCc1ccc(Cl)cc1,0.46
15,Cc1ccc(OCC(=O)OC(C)CN(C)Cc2ccccc2)cc1 (configuration not stated),2.87
16,CCC(C)(C)n1nnnc1C(c1cccs1)N1CCN(Cc2ccccc2)CC1 (configuration not stated),0.51
17,CCC(C)(C)n1nnnc1C(c1cccs1)N1CCN(c2nc3ccccc3s2)CC1 (configuration not stated),-3.48 (active)
18,COC(=O)c1ccc(C(=O)OC)c(NC(=S)N2CCN(c3cc(Cl)ccc3C)CC2)c1,0.27
19,COCCn1nnnc1C(c1ccccc1Cl)N1CCN(c2ccccc2OC)CC1 (configuration not stated),0.11
20,C=CCn1c(SCC(=O)Nc2nc3ccccc3s2)nnc1-c1ccccc1O,-3.16 (active)
21,Cc1nc2ccccc2n1CC(=O)N/N=C/c1cccs1,0.4
22,CC(C)(C)C1CCC(=NNC(=O)c2cc(-c3ccccc3)n[nH]2)CC1 (configuration not stated),0.56
23,N#Cc1c(/N=C/N2CCCC2)oc(-c2ccccc2)c1-c1ccccc1,-2.56
24,O=C(CCN1C(=O)c2ccccc2C1=O)Nc1ccncc1,0.81
25,Cc1ccnc(NC(=O)c2ccoc2C)c1,0.21

row,SMILES,z-score
1,O=c1oc2cc(O)ccc2cc1-c1ccc(F)cc1,-0.5
2,CCOc1ccc(NC(=S)NC(=O)/C=C/c2ccc(OC)cc2)c([N+](=O)[O-])c1,0.72
3,COC(=O)c1ccccc1NC(=O)c1ccccc1NS(C)(=O)=O,0.05
4,COc1ccc(N2C(=O)CNC2=S)cc1,0.4
5,COc1ccc(-c2cc(C3CCN(c4ncccc4[N+](=O)[O-])CC3)[nH]n2)cc1,-3.98 (active)
6,CN(C)c1ccc(/C=C2\NC(=S)N(Cc3ccccc3)C2=O)cc1,-3.38 (active)
7,Cc1[nH]c(=O)c(C(=O)/C=C/c2ccccc2)c2c1CCCC2,-3.31 (active)
8,COC(=O)c1cc(NC(=O)Cc2ccccc2[N+](=O)[O-])ccc1Cl,-0.53
9,COc1cc(OC)nc(N/N=C(\c2ccccc2)c2ccncc2)n1,2.22
10,C=CCn1c(SCc2cccc(F)c2)nc2cc(C(=O)N3CCC(C(N)=O)CC3)ccc2c1=O,-1.07
11,CCn1c(SCC(=O)Nc2ccc(C)cc2)nc2nc3c(cc2c1=O)CCCC3,-2.19
12,CCCCCCc1cc2cc(-c3nnc(-c4ccccc4)o3)c(=O)oc2cc1O,-3.06 (active)
13,CCCC(=O)Nc1ccccc1N1CCN(C(=O)c2ccccc2)CC1,-1.16
14,CC(NC(=O)COC(=O)C1CCN(S(=O)(=O)c2ccccc2C(F)(F)F)CC1)c1ccccc1 (configuration not stated),-0.04
15,CS(=O)(=O)N(Cc1ccccc1)c1ccc(C(=O)NN=C2CCCCCC2)cc1,-0.45
16,Cc1ccccc1-n1c(SCC(=O)NCc2cccs2)nnc1-c1ccncc1,-0.72
17,CCOc1ccc(NC(=O)CCC(=O)N/N=C/c2ccc([N+](=O)[O-])s2)cc1,0.19
18,O=C(Nc1ccccc1)c1ccc2c(c1)OCO2,1.34
19,COC(=O)c1cn(CC(=O)NCc2cccs2)c2ccccc12,-0.4
20,COc1ccc(-c2ccc(Nc3ccc(S(=O)(=O)N4CCCC4)cc3)nn2)cc1OC,-3.54 (active)
21,COc1ccccc1NC(=O)C1=C(C)Nc2nc3ccccc3n2C1c1cccs1 (configuration not stated),-0.65
22,COc1ccc(C2CC(=O)Nc3sc(=N)c4c(N)c(C#N)c(N)nc4c32)cc1OC (configuration not stated),-1.89
23,Cc1ccc(N(Cc2ccc(C(=O)Nc3ccccc3C(=O)NCc3ccco3)cc2)S(C)(=O)=O)cc1C,-3.96 (active)
24,NC(=O)CCC(NS(=O)(=O)c1ccc(Cl)cc1)C(=O)NCc1ccccc1Cl (configuration not stated),-0.26
25,CC(=O)Nn1cc2c(=O)n(C)c(=O)n(C)c2c1,1.08

row,SMILES,z-score
1,CCOC(=O)c1ccc(N/C(=N/S(=O)(=O)c2ccccc2)c2ccccc2)cc1,-1.09
2,COc1ccc(-c2cc(C(F)(F)F)nc(NCc3cccnc3)n2)cc1,-3.51 (active)
3,CC(C)=C1C2CCC1C1C(=O)N(NC(=O)c3ccco3)C(=O)C21 (configuration not stated),1.15
4,COc1ccc(CCn2nnnc2C(c2ccccc2)N2CCN(C)CC2)cc1OC (configuration not stated),0.7
5,COc1ccccc1Oc1ccc(N/C=C2/CCCC2=O)cc1,0.42
6,COc1cccc2c1CCC(NC(C)=O)C2=O (configuration not stated),0.78
7,COc1ccc(N(CC(=O)N/N=C/c2cccc3c2OCCO3)S(=O)(=O)c2ccc(NC(C)=O)cc2)cc1,-3.71 (active)
8,C=CCOC(=O)C1=C(C)NC(SCC(=O)OCC)=C(C#N)C1c1ccc(C)cc1 (configuration not stated),-1.05
9,CCOc1ccc(Br)cc1S(=O)(=O)Nc1cccc(S(=O)(=O)N(CC)CC)c1,1.18
10,COc1cc(-c2cc(C(=O)OCC(=O)Nc3ccc4c(c3)OCO4)c3ccccc3n2)cc(OC)c1OC,-0.31
11,CCCc1[nH]nc2c1C(c1c(C)nn(-c3ccccc3)c1Cl)C(C#N)=C(N)O2 (configuration not stated),0.22
12,Cc1ccc(C(=O)N/C(=C/c2cccnc2)C(=O)O)cc1,0.41
13,CC(C)(C)n1nnnc1C(c1ccc(F)cc1)N1CCN(Cc2ccc3c(c2)OCO3)CC1 (configuration not stated),-0.6
14,Cc1nonc1C(=O)N/N=C/c1ccc(O)cc1,0.67
15,COC(=O)c1cn(-c2ccccc2)nc1-c1cccnc1,-0.5
16,Cc1nc(-c2ccccc2)sc1C(=O)/C=C/c1ccccc1,-0.6
17,CCOC(=O)c1c(NC(=O)C2CCN(S(=O)(=O)c3ccc(Cl)cc3)CC2)sc2c1CCCC2,0.49
18,Cc1ccc(C(=O)COC(=O)c2cccc(N3C(=O)c4c(C)nc5ccccc5c4C3=O)c2)cc1C,0.74
19,Cc1ccc(-c2nnc(-c3ccc(NC(=O)c4cccs4)cc3)o2)cc1,-0.15
20,O=c1c(Cl)c(NCc2ccc(F)cc2Cl)cnn1C12CC3CC(CC(C3)C1)C2,0.24
21,CCSc1nc(-c2ccc(OC)cc2)cc(-c2ccc(OC)cc2)c1C#N,-1.07
22,COCCNC(=O)Cn1cc(C(=O)c2cccs2)c2ccccc21,-0.12
